Experiments:
Test in all cases: log2 ratio of Biotin-Ahx-Ub-VS probe labelling (fragment/DMSO); higher = less target engagement (more negative = stronger competition), active = hit call of the paper (q ≤ 0.05, log2 ratio ≤ -1)
Conditions in all cases: compound concentration: 200 uM; treatment time: 3 h
USP42 = molecular target: T1, USP42 (UniProt Q9H9J4)
T1 sequence (whole entry): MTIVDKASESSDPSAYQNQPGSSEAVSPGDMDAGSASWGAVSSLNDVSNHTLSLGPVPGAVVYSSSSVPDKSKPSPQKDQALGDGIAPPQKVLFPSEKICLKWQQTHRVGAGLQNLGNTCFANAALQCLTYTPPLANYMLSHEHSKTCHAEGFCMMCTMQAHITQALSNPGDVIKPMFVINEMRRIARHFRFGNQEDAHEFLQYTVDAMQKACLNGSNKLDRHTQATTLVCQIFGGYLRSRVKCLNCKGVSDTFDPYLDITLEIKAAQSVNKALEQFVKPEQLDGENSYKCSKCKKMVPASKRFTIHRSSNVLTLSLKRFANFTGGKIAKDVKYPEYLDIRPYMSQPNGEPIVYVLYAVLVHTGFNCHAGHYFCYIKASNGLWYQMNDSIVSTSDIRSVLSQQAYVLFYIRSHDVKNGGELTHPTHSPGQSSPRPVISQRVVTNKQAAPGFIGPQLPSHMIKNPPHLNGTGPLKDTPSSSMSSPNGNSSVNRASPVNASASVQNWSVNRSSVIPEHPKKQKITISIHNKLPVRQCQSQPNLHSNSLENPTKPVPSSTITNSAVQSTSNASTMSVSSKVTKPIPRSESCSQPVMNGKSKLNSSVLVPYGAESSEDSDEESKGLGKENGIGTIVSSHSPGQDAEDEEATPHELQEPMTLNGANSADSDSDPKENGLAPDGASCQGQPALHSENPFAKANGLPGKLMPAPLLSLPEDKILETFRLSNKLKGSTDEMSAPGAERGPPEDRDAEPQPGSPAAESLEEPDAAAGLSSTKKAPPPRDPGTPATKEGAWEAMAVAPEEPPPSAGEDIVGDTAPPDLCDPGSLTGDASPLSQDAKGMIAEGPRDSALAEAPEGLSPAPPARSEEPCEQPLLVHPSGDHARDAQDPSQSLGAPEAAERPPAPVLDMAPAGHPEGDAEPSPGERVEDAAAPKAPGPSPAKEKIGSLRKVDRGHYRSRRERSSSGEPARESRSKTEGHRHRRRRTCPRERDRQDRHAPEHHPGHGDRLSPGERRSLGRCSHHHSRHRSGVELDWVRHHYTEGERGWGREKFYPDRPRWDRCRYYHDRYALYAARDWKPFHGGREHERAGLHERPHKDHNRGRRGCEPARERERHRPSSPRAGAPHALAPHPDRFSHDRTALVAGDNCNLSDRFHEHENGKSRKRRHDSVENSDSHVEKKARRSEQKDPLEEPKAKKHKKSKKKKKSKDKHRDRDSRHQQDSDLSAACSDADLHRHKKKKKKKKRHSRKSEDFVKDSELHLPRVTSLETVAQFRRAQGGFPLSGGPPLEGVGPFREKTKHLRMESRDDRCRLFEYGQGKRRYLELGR
Outline: (§1)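 HEK293T lysate (495 µg per sample, in Tris/CHAPS/IGEPAL buffer with protease inhibitors) was exposed in triplicate for 3 h to fragment at 200 µM or to vehicle, then to Biotin-Ahx-Ub-VS at 0.5 µM final for 1 h. Labelled DUBs were enriched on NeutrAvidin, digested with LysC and trypsin, and analysed by diaPASEF LC-MS/MS. Spectronaut label-free quantities were normalised to the global median, and values are average log2 ratios of fragment over vehicle from an unpaired t-test. Only proteins with ≥2 unique peptides were used.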

USP46 = USP46 (UniProt P62068)
Sequence of USP46 (P62068 whole entry): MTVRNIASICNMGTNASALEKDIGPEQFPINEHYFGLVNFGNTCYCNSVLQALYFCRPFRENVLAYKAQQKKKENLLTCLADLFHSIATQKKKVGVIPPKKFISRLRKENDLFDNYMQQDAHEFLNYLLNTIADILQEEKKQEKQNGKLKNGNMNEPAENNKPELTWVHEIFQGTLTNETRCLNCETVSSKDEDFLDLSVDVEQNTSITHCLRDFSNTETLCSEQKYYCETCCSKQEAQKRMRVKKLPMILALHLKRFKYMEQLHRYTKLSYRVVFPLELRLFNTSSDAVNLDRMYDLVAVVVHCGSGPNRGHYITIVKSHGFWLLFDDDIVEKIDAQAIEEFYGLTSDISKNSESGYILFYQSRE
Outline: as §1

USP47 = molecular target: T2, USP47 (UniProt Q96K76)
T2 sequence (whole entry): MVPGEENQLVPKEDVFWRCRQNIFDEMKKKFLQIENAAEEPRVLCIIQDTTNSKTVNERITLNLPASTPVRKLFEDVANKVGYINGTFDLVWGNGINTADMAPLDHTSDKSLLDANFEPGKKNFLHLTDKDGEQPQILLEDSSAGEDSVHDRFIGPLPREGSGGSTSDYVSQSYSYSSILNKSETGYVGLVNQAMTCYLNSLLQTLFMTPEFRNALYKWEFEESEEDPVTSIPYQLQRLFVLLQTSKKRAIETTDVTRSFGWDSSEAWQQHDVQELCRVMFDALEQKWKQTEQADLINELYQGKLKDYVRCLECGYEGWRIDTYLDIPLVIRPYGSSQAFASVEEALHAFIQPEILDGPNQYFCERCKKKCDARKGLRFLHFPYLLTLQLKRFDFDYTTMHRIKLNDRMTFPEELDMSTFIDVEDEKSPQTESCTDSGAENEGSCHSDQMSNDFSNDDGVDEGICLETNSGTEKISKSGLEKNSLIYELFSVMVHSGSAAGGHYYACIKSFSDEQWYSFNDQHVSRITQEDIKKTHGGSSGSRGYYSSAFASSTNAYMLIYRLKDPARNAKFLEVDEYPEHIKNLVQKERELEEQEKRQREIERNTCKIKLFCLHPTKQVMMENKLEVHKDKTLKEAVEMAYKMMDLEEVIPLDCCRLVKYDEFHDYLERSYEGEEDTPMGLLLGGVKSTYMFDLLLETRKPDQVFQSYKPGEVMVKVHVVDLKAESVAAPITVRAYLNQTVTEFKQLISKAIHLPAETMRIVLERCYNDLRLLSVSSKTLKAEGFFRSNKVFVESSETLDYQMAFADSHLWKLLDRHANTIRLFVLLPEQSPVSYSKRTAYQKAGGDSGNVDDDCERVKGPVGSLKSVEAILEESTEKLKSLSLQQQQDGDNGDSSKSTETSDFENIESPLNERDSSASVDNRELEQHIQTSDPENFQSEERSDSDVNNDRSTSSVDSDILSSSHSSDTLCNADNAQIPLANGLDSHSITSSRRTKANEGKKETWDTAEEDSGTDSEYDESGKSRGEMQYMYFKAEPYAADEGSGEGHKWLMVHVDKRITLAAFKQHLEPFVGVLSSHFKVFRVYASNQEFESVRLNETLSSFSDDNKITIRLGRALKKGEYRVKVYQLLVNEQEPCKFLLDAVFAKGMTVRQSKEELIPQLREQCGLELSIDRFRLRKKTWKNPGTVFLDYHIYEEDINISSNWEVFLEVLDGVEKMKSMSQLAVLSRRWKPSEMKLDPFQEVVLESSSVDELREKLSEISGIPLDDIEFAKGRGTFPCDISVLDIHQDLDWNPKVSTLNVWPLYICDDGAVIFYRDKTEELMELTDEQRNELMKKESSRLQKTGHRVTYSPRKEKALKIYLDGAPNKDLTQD
Outline: as §1

USP48 = molecular target: T3, USP48 (UniProt Q86UV5)
T3 sequence (whole entry): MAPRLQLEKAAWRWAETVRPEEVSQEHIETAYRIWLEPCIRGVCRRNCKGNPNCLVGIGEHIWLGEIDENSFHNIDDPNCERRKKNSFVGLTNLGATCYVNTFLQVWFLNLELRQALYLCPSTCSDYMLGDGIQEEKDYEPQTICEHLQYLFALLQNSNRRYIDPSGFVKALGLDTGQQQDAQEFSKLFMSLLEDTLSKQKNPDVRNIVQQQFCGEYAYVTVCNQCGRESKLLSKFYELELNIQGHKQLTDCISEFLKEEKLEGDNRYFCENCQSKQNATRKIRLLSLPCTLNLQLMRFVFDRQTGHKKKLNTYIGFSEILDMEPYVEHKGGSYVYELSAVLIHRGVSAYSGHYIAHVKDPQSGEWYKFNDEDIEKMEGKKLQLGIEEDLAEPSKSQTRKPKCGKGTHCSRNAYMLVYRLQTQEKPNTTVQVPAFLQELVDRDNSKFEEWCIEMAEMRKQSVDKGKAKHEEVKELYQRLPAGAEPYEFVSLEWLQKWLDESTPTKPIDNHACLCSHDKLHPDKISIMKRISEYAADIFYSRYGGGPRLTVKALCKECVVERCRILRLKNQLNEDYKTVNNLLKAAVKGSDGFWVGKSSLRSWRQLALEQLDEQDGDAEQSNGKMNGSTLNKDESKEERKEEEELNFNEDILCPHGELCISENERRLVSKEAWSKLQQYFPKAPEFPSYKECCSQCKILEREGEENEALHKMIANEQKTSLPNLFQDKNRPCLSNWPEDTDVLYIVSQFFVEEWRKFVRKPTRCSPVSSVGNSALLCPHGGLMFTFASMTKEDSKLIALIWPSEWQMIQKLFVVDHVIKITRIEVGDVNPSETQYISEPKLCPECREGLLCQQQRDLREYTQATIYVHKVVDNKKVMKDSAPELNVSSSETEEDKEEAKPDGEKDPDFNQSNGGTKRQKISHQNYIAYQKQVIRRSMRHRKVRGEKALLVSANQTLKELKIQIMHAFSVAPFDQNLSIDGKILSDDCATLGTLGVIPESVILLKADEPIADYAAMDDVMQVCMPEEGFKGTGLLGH
Outline: as §1

USP5 = molecular target: T4, USP5 (UniProt P45974)
T4 sequence (whole entry): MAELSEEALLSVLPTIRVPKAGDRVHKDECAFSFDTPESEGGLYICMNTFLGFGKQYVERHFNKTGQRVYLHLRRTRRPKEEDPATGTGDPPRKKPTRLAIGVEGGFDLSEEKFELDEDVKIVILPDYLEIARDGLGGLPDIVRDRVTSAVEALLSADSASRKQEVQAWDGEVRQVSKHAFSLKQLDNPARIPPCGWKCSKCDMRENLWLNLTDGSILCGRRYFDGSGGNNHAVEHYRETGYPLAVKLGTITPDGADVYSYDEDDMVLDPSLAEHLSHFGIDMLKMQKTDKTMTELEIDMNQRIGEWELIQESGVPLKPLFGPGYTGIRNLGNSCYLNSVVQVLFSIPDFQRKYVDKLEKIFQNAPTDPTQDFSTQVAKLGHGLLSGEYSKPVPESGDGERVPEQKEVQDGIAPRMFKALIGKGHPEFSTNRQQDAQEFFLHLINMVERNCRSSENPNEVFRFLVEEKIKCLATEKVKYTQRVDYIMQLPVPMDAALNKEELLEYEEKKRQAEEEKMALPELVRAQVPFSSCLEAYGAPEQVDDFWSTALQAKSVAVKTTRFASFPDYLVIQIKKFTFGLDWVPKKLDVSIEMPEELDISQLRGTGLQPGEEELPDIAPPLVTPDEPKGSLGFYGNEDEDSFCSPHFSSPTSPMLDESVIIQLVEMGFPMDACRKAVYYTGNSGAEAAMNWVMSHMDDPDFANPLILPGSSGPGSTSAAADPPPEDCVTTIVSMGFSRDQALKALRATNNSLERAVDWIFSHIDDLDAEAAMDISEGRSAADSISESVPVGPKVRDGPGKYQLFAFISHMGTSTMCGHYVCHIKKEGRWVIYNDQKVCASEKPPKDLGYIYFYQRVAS
Outline: as §1

USP54 = USP54 (UniProt Q70EL1)
Outline: as §1

USP7 = USP7 (UniProt Q93009)
Sequence of USP7 (Q93009 whole entry, looked up): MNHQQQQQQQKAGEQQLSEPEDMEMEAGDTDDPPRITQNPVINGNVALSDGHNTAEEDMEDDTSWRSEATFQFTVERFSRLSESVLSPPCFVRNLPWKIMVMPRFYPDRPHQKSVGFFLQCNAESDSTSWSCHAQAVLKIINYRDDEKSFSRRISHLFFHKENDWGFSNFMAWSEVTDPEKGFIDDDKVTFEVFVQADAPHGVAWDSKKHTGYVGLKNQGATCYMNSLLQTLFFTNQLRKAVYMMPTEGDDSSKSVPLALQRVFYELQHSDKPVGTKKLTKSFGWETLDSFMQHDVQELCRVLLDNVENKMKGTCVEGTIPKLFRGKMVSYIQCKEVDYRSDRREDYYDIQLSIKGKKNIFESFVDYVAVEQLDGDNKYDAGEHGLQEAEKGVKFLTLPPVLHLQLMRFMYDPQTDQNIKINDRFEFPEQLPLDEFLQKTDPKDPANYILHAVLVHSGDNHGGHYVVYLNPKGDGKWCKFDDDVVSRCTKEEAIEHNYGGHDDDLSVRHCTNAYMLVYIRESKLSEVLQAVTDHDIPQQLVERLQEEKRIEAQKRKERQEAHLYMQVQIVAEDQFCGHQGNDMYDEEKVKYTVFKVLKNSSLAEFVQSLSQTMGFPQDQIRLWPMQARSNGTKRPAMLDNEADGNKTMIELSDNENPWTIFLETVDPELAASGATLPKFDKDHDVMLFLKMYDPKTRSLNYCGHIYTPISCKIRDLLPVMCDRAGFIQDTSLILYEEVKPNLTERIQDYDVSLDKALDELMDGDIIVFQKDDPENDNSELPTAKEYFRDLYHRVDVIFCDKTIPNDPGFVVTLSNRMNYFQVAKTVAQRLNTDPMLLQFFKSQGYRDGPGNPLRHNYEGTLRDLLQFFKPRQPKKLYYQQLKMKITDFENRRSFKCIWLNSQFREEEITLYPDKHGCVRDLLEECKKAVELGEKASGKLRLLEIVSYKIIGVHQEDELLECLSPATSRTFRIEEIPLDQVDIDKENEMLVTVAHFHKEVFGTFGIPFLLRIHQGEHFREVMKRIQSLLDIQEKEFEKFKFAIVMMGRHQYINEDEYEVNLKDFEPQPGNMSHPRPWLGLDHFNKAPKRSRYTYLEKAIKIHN
Outline: as §1

USP8 = molecular target: T5, USP8 (UniProt P40818)
T5 sequence (whole entry): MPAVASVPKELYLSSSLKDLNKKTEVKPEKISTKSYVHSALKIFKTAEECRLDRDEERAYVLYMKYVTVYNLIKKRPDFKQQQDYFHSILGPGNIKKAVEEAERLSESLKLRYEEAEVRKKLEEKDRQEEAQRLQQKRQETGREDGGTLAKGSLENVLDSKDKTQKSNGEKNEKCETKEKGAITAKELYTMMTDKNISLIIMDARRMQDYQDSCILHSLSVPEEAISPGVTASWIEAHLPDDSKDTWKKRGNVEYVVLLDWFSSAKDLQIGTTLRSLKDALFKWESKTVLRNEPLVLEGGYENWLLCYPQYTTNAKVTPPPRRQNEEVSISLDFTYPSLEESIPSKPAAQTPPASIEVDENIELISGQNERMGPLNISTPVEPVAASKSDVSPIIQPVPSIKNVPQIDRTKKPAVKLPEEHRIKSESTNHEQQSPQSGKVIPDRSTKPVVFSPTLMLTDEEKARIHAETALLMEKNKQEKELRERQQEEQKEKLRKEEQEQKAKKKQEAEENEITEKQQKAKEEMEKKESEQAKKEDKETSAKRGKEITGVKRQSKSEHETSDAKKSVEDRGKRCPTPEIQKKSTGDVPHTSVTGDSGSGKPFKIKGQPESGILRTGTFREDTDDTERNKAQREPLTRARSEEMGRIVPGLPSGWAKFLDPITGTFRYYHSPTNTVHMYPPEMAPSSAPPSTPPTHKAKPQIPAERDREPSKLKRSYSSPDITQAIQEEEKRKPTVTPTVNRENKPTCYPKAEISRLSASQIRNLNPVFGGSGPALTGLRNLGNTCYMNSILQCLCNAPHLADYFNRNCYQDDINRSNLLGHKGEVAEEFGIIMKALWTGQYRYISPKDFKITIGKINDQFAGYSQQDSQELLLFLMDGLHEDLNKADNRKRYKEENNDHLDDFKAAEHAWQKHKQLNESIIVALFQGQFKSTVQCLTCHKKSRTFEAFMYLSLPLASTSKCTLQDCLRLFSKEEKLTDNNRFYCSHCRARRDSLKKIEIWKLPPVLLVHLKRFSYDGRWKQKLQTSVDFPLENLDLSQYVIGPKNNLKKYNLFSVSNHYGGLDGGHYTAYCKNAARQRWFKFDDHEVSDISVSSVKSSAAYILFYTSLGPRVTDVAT
Outline: as §1

USP9X = USP9X (UniProt Q93008)
Sequence of USP9X (Q93008 whole entry): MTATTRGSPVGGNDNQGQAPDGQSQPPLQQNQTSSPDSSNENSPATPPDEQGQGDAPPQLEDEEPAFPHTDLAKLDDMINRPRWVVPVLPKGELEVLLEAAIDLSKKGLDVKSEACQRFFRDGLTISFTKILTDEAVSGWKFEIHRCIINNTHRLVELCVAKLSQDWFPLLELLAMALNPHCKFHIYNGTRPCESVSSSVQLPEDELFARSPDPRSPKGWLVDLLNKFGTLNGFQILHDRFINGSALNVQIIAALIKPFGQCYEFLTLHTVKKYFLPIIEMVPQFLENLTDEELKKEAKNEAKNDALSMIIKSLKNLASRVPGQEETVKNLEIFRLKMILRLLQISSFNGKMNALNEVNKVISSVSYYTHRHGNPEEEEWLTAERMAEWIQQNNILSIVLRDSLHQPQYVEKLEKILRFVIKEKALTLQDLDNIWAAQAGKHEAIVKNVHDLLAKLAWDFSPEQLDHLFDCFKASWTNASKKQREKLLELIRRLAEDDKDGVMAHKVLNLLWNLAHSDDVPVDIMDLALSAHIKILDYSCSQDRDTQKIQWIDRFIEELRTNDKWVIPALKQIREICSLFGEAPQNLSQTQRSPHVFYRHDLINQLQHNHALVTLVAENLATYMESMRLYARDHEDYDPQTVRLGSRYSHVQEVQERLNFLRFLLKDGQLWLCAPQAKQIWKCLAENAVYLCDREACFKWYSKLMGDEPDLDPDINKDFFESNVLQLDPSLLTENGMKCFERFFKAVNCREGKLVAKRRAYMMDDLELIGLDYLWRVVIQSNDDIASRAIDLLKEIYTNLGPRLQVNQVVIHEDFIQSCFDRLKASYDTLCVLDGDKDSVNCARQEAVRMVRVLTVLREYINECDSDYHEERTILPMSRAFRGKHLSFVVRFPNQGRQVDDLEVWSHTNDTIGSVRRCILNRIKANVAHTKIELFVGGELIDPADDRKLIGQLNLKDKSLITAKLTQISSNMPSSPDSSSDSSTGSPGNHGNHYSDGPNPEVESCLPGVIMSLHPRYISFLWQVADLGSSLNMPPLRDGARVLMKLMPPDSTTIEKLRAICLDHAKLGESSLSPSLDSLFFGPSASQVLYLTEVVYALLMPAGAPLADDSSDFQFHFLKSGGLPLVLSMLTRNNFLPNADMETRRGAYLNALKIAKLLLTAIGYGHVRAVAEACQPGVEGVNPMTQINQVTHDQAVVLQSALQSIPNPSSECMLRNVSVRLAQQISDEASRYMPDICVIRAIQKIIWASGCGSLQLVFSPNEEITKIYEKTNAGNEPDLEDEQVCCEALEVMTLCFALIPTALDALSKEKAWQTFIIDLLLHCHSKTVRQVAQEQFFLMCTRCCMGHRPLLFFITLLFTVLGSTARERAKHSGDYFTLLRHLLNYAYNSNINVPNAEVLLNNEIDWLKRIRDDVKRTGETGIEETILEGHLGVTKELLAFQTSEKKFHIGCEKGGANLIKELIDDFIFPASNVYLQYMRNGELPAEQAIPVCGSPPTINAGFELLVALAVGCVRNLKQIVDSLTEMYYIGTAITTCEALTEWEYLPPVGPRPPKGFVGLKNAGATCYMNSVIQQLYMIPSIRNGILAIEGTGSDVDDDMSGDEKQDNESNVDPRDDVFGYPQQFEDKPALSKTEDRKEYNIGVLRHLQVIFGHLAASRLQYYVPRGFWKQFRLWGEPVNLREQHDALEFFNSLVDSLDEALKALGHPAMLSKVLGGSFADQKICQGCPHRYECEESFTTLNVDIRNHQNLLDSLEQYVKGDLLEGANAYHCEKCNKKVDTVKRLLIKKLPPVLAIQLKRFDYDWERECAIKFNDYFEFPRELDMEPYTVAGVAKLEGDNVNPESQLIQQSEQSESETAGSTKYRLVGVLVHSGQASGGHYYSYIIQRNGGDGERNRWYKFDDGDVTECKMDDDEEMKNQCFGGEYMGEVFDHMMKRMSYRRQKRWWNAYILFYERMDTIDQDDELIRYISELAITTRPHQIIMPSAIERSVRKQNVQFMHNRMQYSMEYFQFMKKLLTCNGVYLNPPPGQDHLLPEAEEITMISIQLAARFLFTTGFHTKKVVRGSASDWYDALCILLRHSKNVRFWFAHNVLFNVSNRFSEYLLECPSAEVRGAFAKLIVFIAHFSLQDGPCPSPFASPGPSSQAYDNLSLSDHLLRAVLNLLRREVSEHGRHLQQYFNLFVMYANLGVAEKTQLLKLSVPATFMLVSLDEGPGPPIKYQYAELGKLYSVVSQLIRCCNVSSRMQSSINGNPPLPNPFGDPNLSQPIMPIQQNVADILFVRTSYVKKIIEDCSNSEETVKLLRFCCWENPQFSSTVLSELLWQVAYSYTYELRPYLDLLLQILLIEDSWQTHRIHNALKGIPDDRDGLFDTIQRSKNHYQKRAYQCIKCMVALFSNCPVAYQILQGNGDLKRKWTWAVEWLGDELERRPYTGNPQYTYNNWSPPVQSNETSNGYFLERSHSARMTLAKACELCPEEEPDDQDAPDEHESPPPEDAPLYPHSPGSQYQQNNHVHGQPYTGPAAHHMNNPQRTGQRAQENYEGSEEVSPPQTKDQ
Outline: as §1

UniProt O00487 = molecular target: UniProt O00487
Sequence of UniProt O00487 (O00487 whole entry): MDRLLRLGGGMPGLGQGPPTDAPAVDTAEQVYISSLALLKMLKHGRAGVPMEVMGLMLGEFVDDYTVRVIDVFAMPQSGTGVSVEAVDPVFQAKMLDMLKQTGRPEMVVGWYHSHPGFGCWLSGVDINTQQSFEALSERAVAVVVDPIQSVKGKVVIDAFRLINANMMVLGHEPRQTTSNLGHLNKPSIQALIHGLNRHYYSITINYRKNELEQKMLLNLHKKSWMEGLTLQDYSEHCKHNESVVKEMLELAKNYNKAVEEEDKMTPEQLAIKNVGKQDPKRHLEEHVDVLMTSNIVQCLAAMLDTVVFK
Outline: as §1

Measured: log2 ratio of Biotin-Ahx-Ub-VS probe labelling

CNC(=O)Cn1cc(NC(=O)CCl)cn1
inactive: USP42 -0.595 | USP46 0.000623 | USP47 0.0561 | USP48 0.0267 | USP5 -0.241 | USP54 0.48 | USP7 -0.438 | USP8 -0.282 | USP9X -0.287 | UniProt O00487 -0.0928
